Results published in PubChem BioAssay (Tox21).
Inconclusive results are not listed. Calls of active or inactive are those of the source. Calls come from the whole dose curve; as a rule, active = well fitted curve in the direction sought with a large enough effect in the repeat runs; inconclusive = weak or mixed curves; inactive = no such curve, though single readings can be large; an effect the other way counts as inactive or inconclusive.

Tests used:
[1] = qHTS RealTime-Glo MT Cell Viability Assay in HEK293 cells - 40 hour (AID 1224874); conditions: RealTime-Glo luminescence; max response: active compounds read low; note: nearly all actives have a fitted effect of over 50% in size
In short: (§1)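 qHTS format; HEK293 cells with NanoLuc/prosubstrate reagent, 37 C/5% CO2 for 5 h pre-dosing; compounds 23 nL in DMSO; luminescence at each time point reflects viable cells.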

[2] = A CellTox Green Cytotoxicity Assay to monitor cytotoxicity in HEK293 cells - 24 hour (AID 1224875); note: series mostly up to about 77 µM; nearly all actives have a fitted effect of over 45% in size
In short: (§2)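 Each value comes from one timepoint of a single continuous run in which HEK293 cells with CellTox Green were exposed to compound for up to 40 h at 37 C, dye fluorescence rising with cell death.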

[3] = A CellTox Green Cytotoxicity Assay to monitor cytotoxicity in HepG2 cells - 16 hour (AID 1224876); note: nearly all actives have a fitted effect of over 45% in size
In short: (§3)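 Continuous culture of HepG2 cells with a membrane-impermeant DNA dye; rising fluorescence marks dead cells. Compound exposure lasted up to 40 h at 37 C, with reads every 8 h from 0 h.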

[4] = qHTS RealTime-Glo MT Cell Viability Assay in HepG2 cells - 32 hour (AID 1224877); note: nearly all actives have a fitted effect of over 55% in size
In short: (§4)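 HepG2 cells were seeded at 600 cells/well together with NanoLuc luciferase and a cell-permeant prosubstrate, preincubated 5 h at 37 C/5% CO2, then pin-dosed with compounds in DMSO. Nonlytic luminescence from viable cells was read at each time point.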

[5] = A CellTox Green Cytotoxicity Assay to monitor cytotoxicity in HepG2 cells - 24 hour (AID 1224878); note: nearly all actives have a fitted effect of over 45% in size
In short: as §3

[6] = qHTS RealTime-Glo MT Cell Viability Assay in HEK293 cells - 0 hour (AID 1224880); note: top concentration of the series differs between compounds; nearly all actives have a fitted effect of over 45% in size
In short: as §1

[7] = A CellTox Green Cytotoxicity Assay to monitor cytotoxicity in HEK293 cells - 32 hour (AID 1224881); note: nearly all actives have a fitted effect of over 40% in size
In short: as §2

[8] = A CellTox Green Cytotoxicity Assay to monitor cytotoxicity in HepG2 cells - 0 hour (AID 1224882); note: nearly all actives have a fitted effect of over 35% in size
In short: as §3

[9] = A CellTox Green Cytotoxicity Assay to monitor cytotoxicity in HepG2 cells - 32 hour (AID 1224883); note: nearly all actives have a fitted effect of over 50% in size
In short: as §3

[10] = A CellTox Green Cytotoxicity Assay to monitor cytotoxicity in HEK293 cells - 8 hour (AID 1224884); note: nearly all actives have a fitted effect of over 35% in size
In short: as §2

[11] = qHTS RealTime-Glo MT Cell Viability Assay in HEK293 cells - 24 hour (AID 1224886); note: top concentration of the series differs between compounds; nearly all actives have a fitted effect of over 50% in size
In short: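 HEK293 cells were seeded at 600 cells/well together with NanoLuc luciferase and cell-permeant prosubstrate, preincubated 5 h at 37 C/5% CO2, then given compound in DMSO by pintool. Luminescence from viable-cell prosubstrate reduction was read repeatedly over 40 h.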

[12] = qHTS RealTime-Glo MT Cell Viability Assay in HEK293 cells - 8 hour (AID 1224887); note: top concentration of the series differs between compounds; nearly all actives have a fitted effect of over 50% in size
In short: as §1

[13] = A CellTox Green Cytotoxicity Assay to monitor cytotoxicity in HEK293 cells - 16 hour (AID 1224888); note: nearly all actives have a fitted effect of over 35% in size
In short: as §2

[14] = qHTS RealTime-Glo MT Cell Viability Assay in HepG2 cells - 0 hour (AID 1224889); note: nearly all actives have a fitted effect of over 50% in size
In short: as §4

[15] = A CellTox Green Cytotoxicity Assay to monitor cytotoxicity in HepG2 cells - 8 hour (AID 1224890); note: nearly all actives have a fitted effect of over 45% in size
In short: as §3

[16] = qHTS assay to identify small molecule antagonists of the estrogen receptor alpha (ER-alpha) signaling pathway using the BG1 cell line in the presence of 0.1 nM 17-beta-estradiol - cell viability counter screen (AID 1259241); note: nearly all actives have a fitted effect of over 40% in size
In short: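 In this screen, hormone-deprived VM7Luc4E2 cells were seeded at 4,000 per well, dosed with compound and 0.1 nM estradiol final, and incubated 22 hr at 37C and 5% CO2; fluorogenic live-cell protease signal reported viability.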

[17] = qHTS assay to identify small molecule antagonists of the androgen receptor (AR) signaling pathway using the MDA cell line in the presence of 0.5 nM R1881 - cell viability counter screen (AID 1259242); note: nearly all actives have a fitted effect of over 45% in size
In short: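 Fluorescence from CellTiter-Fluor, which reports protease activity of live cells, was read 30 min after reagent addition to MDA-kb2 cells that had been incubated 16 hr with compound and 0.5 nM R1881.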

[18] = A CellTox Green Cytotoxicity Assay to monitor cytotoxicity in HepG2 cells - 40 hour (AID 1224879); note: nearly all actives have a fitted effect of over 40% in size
In short: as §3

[19] = qHTS RealTime-Glo MT Cell Viability Assay in HepG2 cells - 16 hour (AID 1224885); note: nearly all actives have a fitted effect of over 50% in size
In short: as §4
% is set by controls: 0 for no effect and ±100 for the full control effect.

CCC(C)(CN(C)C)OC(=O)c1ccccc1 (stereo not given)
inactive: max response [1] 12.1% | outcome [2] | outcome [3] | Potency [4] | outcome [5] | Potency [6] | outcome [7] | Potency [8] | Potency [9] | outcome [10] | Potency [11] | Potency [12] | outcome [13] | Potency [14] | outcome [15] | outcome [16] | outcome [17]

CC(C)[C@H]1CC[C@@H](C)CC1=O
inactive: max response [1] -1.73% | outcome [2] | outcome [3] | Potency [4] | outcome [5] | Potency [18] | Potency [6] | outcome [7] | Potency [8] | Potency [9] | outcome [10] | outcome [19] | Potency [12] | outcome [13] | Potency [14] | outcome [15] | outcome [16] | outcome [17]

Clc1cc(Cl)cc(Cl)c1
inactive: max response [1] 12.7% | outcome [2] | outcome [3] | Potency [4] | outcome [5] | Potency [6] | outcome [7] | Potency [8] | Potency [9] | outcome [10] | outcome [19] | Potency [11] | Potency [12] | outcome [13] | Potency [14] | outcome [15] | outcome [17]

CCN1C=CN(C)C1C (stereo not given)
inactive: max response [1] 0.14% | outcome [2] | outcome [3] | Potency [4] | outcome [5] | Potency [18] | Potency [6] | outcome [7] | Potency [8] | Potency [9] | outcome [10] | Potency [12] | outcome [13] | Potency [14] | outcome [15] | outcome [16] | outcome [17]

O=Cc1cccc(Br)c1
inactive: max response [1] 4.64% | outcome [2] | outcome [3] | Potency [4] | outcome [5] | Potency [6] | outcome [7] | Potency [9] | outcome [10] | outcome [19] | Potency [12] | outcome [13] | Potency [14] | outcome [15] | outcome [16] | outcome [17]

C=COCC1CCC(COC=C)CC1 (stereo not given)
inactive: outcome [2] | Potency [4] | outcome [7] | outcome [10] | outcome [19] | Potency [11] | Potency [14] | outcome [15] | outcome [16] | outcome [17]

CN1CCN(c2cc3c(nn2)Oc2ccccc2N3C)CC1
inactive: max response [1] -0.461% | activity change [2] -12.9% [at 15.8 µM] | cytotoxicity increase [3] -0.721% [at 15.8 µM] | activity change, negative = cytotoxic [4] 3.07% [at 15.8 µM] | cytotoxicity [5] -2.46% [at 15.8 µM] | activity change, negative = cytotoxicity [6] -0.369% [at 15.8 µM] | cytotoxicity increase [7] -14.8% [at 15.8 µM] | cytotoxicity increase [9] -2% [at 15.8 µM] | cytotoxicity increase [10] -6.06% [at 15.8 µM] | activity change, negative = cytotoxic [19] -5.35% [at 15.8 µM] | activity change, negative = cytotoxicity [11] -1.39% [at 15.8 µM] | activity change, negative = cytotoxicity [12] 0.282% [at 15.8 µM] | activity change [13] -9.75% [at 15.8 µM] | activity change, negative = cytotoxicity [14] -7.1% [at 15.8 µM] | cytotoxicity increase [15] 1.91% [at 15.8 µM] | activity change, negative = cytotoxicity [16] -8.18% [at 19 µM] | viability change, negative = cytotoxic [17] 0.195% [at 19 µM]

C[N+]12CCC(CC1)C(OC(=O)C(O)(c1ccccc1)c1ccccc1)C2 (stereo not given)
inactive: outcome [2] | outcome [3] | Potency [4] | outcome [5] | Potency [18] | Potency [6] | outcome [7] | Potency [8] | Potency [9] | outcome [10] | outcome [19] | Potency [11] | Potency [12] | outcome [13] | Potency [14] | outcome [15] | outcome [17]

Cc1ncc([C@@H](CCCCCCc2ccc3c(n2)NCCC3)CC(=O)O)cn1
inactive: max response [1] 4.72% | outcome [2] | outcome [3] | Potency [4] | outcome [5] | Potency [18] | Potency [6] | outcome [7] | Potency [9] | outcome [10] | Potency [12] | outcome [13] | Potency [14] | outcome [15] | outcome [16] | outcome [17]

Clc1cc(Cl)c(Cl)nc1Cl
inactive: outcome [2] | outcome [3] | Potency [4] | outcome [5] | Potency [18] | Potency [6] | outcome [7] | Potency [8] | Potency [9] | outcome [10] | outcome [19] | Potency [12] | outcome [13] | Potency [14] | outcome [16] | outcome [17]

C[N+]1(C)[C@@H]2CC(OC(=O)[C@H](CO)c3ccccc3)C[C@H]1[C@@H]1O[C@@H]12 (stereo not given in full)
inactive: outcome [2] | outcome [3] | outcome [5] | Potency [18] | outcome [7] | Potency [8] | Potency [9] | outcome [10] | outcome [13] | outcome [15] | outcome [16] | outcome [17]

COc1cc(-c2ccc(=O)[nH]n2)ccc1OC(F)F
inactive: max response [1] -5.19% | outcome [2] | outcome [3] | Potency [4] | outcome [5] | Potency [18] | Potency [6] | outcome [7] | Potency [8] | Potency [9] | outcome [10] | Potency [12] | Potency [14] | outcome [16] | outcome [17]

CC(C)CCCO
inactive: outcome [2] | outcome [3] | Potency [4] | outcome [5] | Potency [18] | Potency [6] | outcome [7] | Potency [8] | Potency [9] | outcome [10] | outcome [19] | Potency [11] | Potency [12] | Potency [14] | outcome [15] | outcome [16] | outcome [17]
